In PubChem BioAssay (Tox21):
A number with no mark means an inactive call. Inconclusive results are not listed. Entries that show only a call come without a potency. The source made the active and inactive calls. Calls follow the shape of the full dose curve.

What was measured:
[1] = biological target: Acetylcholinesterase (Homo sapiens) (UniProt P22303); assay: Acetylcholinesterase (AChE) small molecule antagonists: colormetric cell-based qHTS assay (AID 1347395); also: nearly all actives have a fitted effect of over 30% in size
Summary of the method: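 SH-SY5Y cells attached overnight, exposed to compound 30 min at 37 C, then given DTNB/acetylthiocholine; after 90 min at 37 C, colorimetric thiocholine read gives cellular AChE activity.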

[2] = biological target: Acetylcholinesterase (Homo sapiens) (UniProt P22303); assay: Acetylcholinesterase (AChE) small molecule antagonists: enzyme-based qHTS assay (AID 1347397); conditions: Potency: AChE enzyme activity inhibition; outcome: AChE enzyme activity inhibition; also: nearly all actives have a fitted effect of over 55% in size
Summary of the method: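 Recombinant human AChE, dispensed at 50 mU/mL, was preincubated with Tox21 10K compounds or DMSO vehicle for 30 min at room temperature. DTNB plus acetylthiocholine was then added, and thiocholine was measured colorimetrically after a further 10 min.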

[3] = biological target: Acetylcholinesterase (Homo sapiens) (UniProt P22303); assay: Acetylcholinesterase (AChE) small molecule antagonists: fluorescence cell-based qHTS assay (AID 1347398); conditions: Potency: AChE activity; outcome: AChE activity; also: nearly all actives have a fitted effect of over 50% in size
Summary of the method: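 Human SH-SY5Y cells were plated overnight at 37 C, exposed to compound for 30 min at 37 C, 5% CO2, then given acetylthiocholine plus Thiolite Green for 40 min at room temperature; thiocholine fluorescence (Ex/Em 490/520 nm) reports endogenous AChE activity.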

[4] = biological target: Acetylcholinesterase (Homo sapiens) (UniProt P22303); assay: Acetylcholinesterase (AChE) small molecule antagonists: enzyme-based qHTS assay with human liver microsomes (AID 1347399); conditions: Potency: qHTS inhibition; outcome: qHTS inhibition; also: nearly all actives have a fitted effect of over 60% in size
Summary of the method: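 Recombinant human AChE (50 mU/mL in the enzyme mix) and human liver microsomes (0.25 mg/mL final) were preincubated with compound and NADPH (0.25 mg/mL final) for 30 min at 37 C. Acetylthiocholine/DTNB was then added; thiocholine was read colorimetrically after 10 min at room temperature.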
Potency is read from the fitted curve at half-maximal effect.

Sequence of Acetylcholinesterase (Homo sapiens) (P22303 whole entry, looked up): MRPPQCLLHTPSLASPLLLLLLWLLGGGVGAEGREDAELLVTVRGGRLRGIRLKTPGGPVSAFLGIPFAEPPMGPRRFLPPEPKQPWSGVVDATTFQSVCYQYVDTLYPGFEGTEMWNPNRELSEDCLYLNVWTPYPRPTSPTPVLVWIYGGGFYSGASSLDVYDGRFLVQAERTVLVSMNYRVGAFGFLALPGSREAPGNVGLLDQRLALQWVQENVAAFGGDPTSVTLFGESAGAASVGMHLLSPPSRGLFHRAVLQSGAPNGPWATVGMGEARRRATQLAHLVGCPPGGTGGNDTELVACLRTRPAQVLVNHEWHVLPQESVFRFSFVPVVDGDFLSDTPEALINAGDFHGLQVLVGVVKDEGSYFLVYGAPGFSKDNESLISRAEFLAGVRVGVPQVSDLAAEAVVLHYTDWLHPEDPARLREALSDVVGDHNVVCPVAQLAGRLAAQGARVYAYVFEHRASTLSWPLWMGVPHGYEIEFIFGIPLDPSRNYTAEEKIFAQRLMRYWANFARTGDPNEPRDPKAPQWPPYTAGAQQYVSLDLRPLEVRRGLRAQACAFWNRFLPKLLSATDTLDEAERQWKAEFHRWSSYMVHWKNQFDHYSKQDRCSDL

Compound | Potency [1] | Potency [2] | Potency [3] | Potency [4] | activity, negative = inhibition [1] | activity change, negative = inhibition [2] | activity change, negative = inhibition [3] | activity change, negative = inhibition [4]
CC1(C)C(=O)N(Br)C(=O)N1Cl | inactive | inactive | inactive | inactive |  |  |  | 
SCCCCCCCCS | inactive | inactive | inactive | inactive |  |  |  | 
CCCN(CCC)C(=O)C(CCC(=O)O)NC(=O)c1ccccc1 (centres undefined) | inactive | inactive | inactive | inactive |  |  |  | 
C[C@H](CCC(=O)O)[C@H]1CC[C@H]2[C@@H]3[C@H](O)C[C@@H]4C[C@H](O)CC[C@]4(C)[C@H]3C[C@H](O)[C@]12C | inactive | inactive | inactive | inactive |  |  |  | 
Nc1nc(Cl)nc2c1ncn2[C@@H]1O[C@H](CO)[C@@H](O)[C@@H]1F | inactive | inactive | inactive | inactive |  |  |  | 
CC(S)C(C)S (centres undefined) | inactive | inactive | inactive | inactive |  |  |  | 
CCC(C)C(=O)OC (centres undefined) | inactive | inactive | inactive | inactive |  |  |  | 
O=S1OCCO1 | inactive | inactive | inactive | inactive |  |  |  | 
CCOC(=O)CC(=O)c1cc(F)c(Cl)nc1Cl | inactive | inactive | inactive | inactive |  |  |  | 
O=C(O)/C=C/c1ccc(/C=C/C(=O)O)cc1 | inactive | inactive | inactive | inactive |  |  |  | 
CCCCCCOC(=O)NC(=N)c1ccc(NCc2nc3cc(C(=O)N(CCC(=O)OCC)c4ccccn4)ccc3n2C)cc1 | inactive | inactive | inactive | inactive |  |  |  | 
CC(C)=CCCC(C)CCOC(=O)C(C)C (centres undefined) | inactive | inactive | inactive | inactive |  |  |  | 
O=c1[nH]sc2ccccc12 | inactive | inactive | inactive | inactive |  |  |  | 
S=P(N1CC1)(N1CC1)N1CC1 | 66.7 µM (active) | 59.4 µM (active) | 33.4 µM (active) | 74.8 µM (active) |  |  |  | 
COc1c2occc2c(OC)c2c(=O)cc(C)oc12 | inactive | inactive | inactive | inactive |  |  |  | 
COCCOCCOCCOCCOC | inactive | inactive | inactive | inactive |  |  |  | 
CCOC(=O)[C@H](CCc1ccccc1)N[C@@H](C)C(=O)N1[C@H](C(=O)O)C[C@@H]2CCC[C@@H]21 | inactive | inactive | inactive | inactive |  |  |  | 
CC(C)(O)c1ccc(CNC(=O)c2cccnc2Oc2ccc(F)cc2)cc1 | inactive | inactive | inactive | inactive |  |  |  | 
CCCC(=O)C(=O)O | inactive | inactive | inactive | inactive |  |  |  | 
C=CC(C)(CCC=C(C)C)OC=O (centres undefined) | inactive | inactive | inactive | inactive |  |  |  | 
CC1(C)[C@@H](O)CC[C@]2(C)[C@H]3C(=O)C=C4[C@@H]5C[C@@](C)(C(=O)O)CC[C@]5(C)CC[C@@]4(C)[C@]3(C)CC[C@@H]12 | inactive | inactive | inactive | inactive |  |  |  | 
CCc1nccnc1C | inactive | inactive | inactive | inactive |  |  |  | 

Compound | Potency [1] | Potency [2] | Potency [3] | Potency [4] | activity, negative = inhibition [1] | activity change, negative = inhibition [2] | activity change, negative = inhibition [3] | activity change, negative = inhibition [4]
Oc1ccc2c(c1)Cc1ccccc1-2 | inactive | inactive | inactive | inactive |  |  |  | 
CC(=O)S[C@H](C(=O)N[C@H]1Cc2ccccc2[C@H]2CCC[C@@H](C(=O)O)N2C1=O)C(C)C | inactive | inactive | inactive | inactive |  |  |  | 
CCCCOC(=O)C(C)O (centres undefined) | inactive | inactive | inactive | inactive |  |  |  | 
CCO[Si](CCC1CCC2OC2C1)(OCC)OCC (centres undefined) | inactive | inactive | inactive | inactive |  |  |  | 
O=C(Cn1ccnc1[N+](=O)[O-])NCCO | inactive | inactive | inactive | inactive |  |  |  | 
CC(C)OC(=O)C(C)N(C(=O)c1ccccc1)c1ccc(F)c(Cl)c1 (centres undefined) | inactive | inactive | inactive | inactive |  |  |  | 
O=C1OC[C@H](Cc2cccc(O)c2)[C@H]1Cc1cccc(O)c1 | inactive | inactive | inactive | inactive |  |  |  | 
CC(=O)OC1C2(C)CCC(C2)C1(C)C (centres undefined) | inactive | inactive | inactive | inactive |  |  |  | 
CCCCCCCCCCCCCCCCN(C)C |  |  |  |  | -4.82% [at 10.5 µM] | -0.395% [at 10.5 µM] | -5.81% [at 10.5 µM] | -0.307% [at 10.5 µM]
O=c1c(-c2ccccc2)c1-c1ccccc1 | inactive | inactive | inactive | inactive |  |  |  | 
CC(C)(C)NCCNC(C)(C)C | inactive | inactive | inactive | inactive |  |  |  | 
CCCCCCCCCCCl | inactive | inactive | inactive | inactive |  |  |  | 
Cc1cc(N)c(S(=O)(=O)O)cc1Cl | inactive | inactive | inactive | inactive |  |  |  | 
O=C[C@H](O)[C@@H](O)[C@H](O)[C@H](O)CO | inactive | inactive | inactive | inactive |  |  |  | 
O=C1OC(=O)c2ccccc21 | inactive | inactive | inactive | inactive |  |  |  | 
C=C[Si](C)(C)O[Si](C)(C)C=C | inactive | inactive | inactive | inactive |  |  |  | 
CCOC(=O)[C@@](C)(N)Cc1ccc(O)c(O)c1 | inactive | inactive | inactive | inactive |  |  |  | 
N[C@H](C(=O)O)[C@@H](O)c1ccc(O)c(O)c1 | inactive | inactive | inactive | inactive |  |  |  | 
CC(C(=O)O)c1ccc2c(c1)Cc1cccnc1O2 (centres undefined) | inactive | inactive | inactive | inactive |  |  |  | 
CC(C)(C)N(CCO)CCO | inactive | inactive | inactive | inactive |  |  |  | 
Nc1ncnc2c1ncn2Cc1c(F)cccc1Cl | inactive | inactive | inactive | inactive |  |  |  | 
N#Cc1ccc(C/C(=N/NC(=O)Nc2ccc(OC(F)(F)F)cc2)c2cccc(C(F)(F)F)c2)cc1 | inactive | inactive | inactive | inactive |  |  |  | 

Compound | Potency [1] | Potency [2] | Potency [3] | Potency [4] | activity, negative = inhibition [1] | activity change, negative = inhibition [2] | activity change, negative = inhibition [3] | activity change, negative = inhibition [4]
CC(C)O | inactive | inactive | inactive | inactive |  |  |  | 
OCCNCc1ccccc1 | inactive | inactive | inactive | inactive |  |  |  | 
O=S1(=O)CCCC1 | inactive | inactive | inactive | inactive |  |  |  | 
C/C=C(/C(=C/C)c1ccc(OC(C)=O)cc1)c1ccc(OC(C)=O)cc1 | inactive | inactive | inactive | inactive |  |  |  | 
NC(=O)c1c(Cl)cccc1Cl | inactive | inactive | inactive | inactive |  |  |  | 
NC(=O)c1ccccc1C(N)=O | inactive | inactive | inactive | inactive |  |  |  | 
CCNC(=O)C(C)OC(=O)Nc1ccccc1 (centres undefined) | inactive | inactive | inactive | inactive |  |  |  | 
C=C(C)C(=O)OCC(C)(C)COC(=O)C(=C)C | inactive | inactive | inactive | inactive |  |  |  | 
CC(C)(C)c1cc(CCC(=O)OCCSCCOC(=O)CCc2cc(C(C)(C)C)c(O)c(C(C)(C)C)c2)cc(C(C)(C)C)c1O | inactive | inactive | inactive | inactive |  |  |  | 
CC(C)(C)OC(=O)c1ccc(O)cc1 | inactive | inactive | inactive | inactive |  |  |  | 
O=CNc1ccccc1 | inactive | inactive | inactive | inactive |  |  |  | 
CN(C)C(C)(C)CO | inactive | inactive | inactive | inactive |  |  |  | 
CC(CN(C)C)CN1c2ccccc2CCc2ccccc21 (centres undefined) | inactive | inactive | inactive | inactive |  |  |  | 
C=CC(C)(O)CC/C=C(\C)CCC=C(C)C (centres undefined) | inactive | inactive | inactive | inactive |  |  |  | 
CCCCCCCC/C=C\CCCCCCCC(=O)OCC | inactive | inactive | inactive | inactive |  |  |  | 
C=Cc1ccc(S(=O)(=O)O)cc1 | inactive | inactive | inactive | inactive |  |  |  | 
CCCCCCCC[Si](OCC)(OCC)OCC | inactive | inactive | inactive | inactive |  |  |  | 
CC[N+](CC)(CC)CCOC(=O)C(C1CCCC1)C1CCCC1 | inactive | inactive | inactive | inactive |  |  |  | 
CCC(=O)OCc1ccc(OC)cc1 | inactive | inactive | inactive | inactive |  |  |  | 
N#CCc1cccc(C(F)(F)F)c1 | inactive | inactive | inactive | inactive |  |  |  | 
COCCCOCCCOC | inactive | inactive | inactive | inactive |  |  |  | 
OC[C@@H](O)[C@@H](O)CO | inactive | inactive | inactive | inactive |  |  |  | 

Compound | Potency [1] | Potency [2] | Potency [3] | Potency [4] | activity, negative = inhibition [1] | activity change, negative = inhibition [2] | activity change, negative = inhibition [3] | activity change, negative = inhibition [4]
C=CCn1cc[n+](C)c1 | inactive | inactive | inactive | inactive |  |  |  | 
CCn1c(=O)c2c(nc(/C=C/c3ccc(OC)c(OC)c3)n2C)n(CC)c1=O | inactive | inactive | inactive | inactive |  |  |  | 
CCCCCCCCC(CO)CCCCCC (centres undefined) | inactive | inactive | inactive | inactive |  |  |  | 
COc1cc(NS(=O)(=O)c2ccc(N)cc2)nc(C)n1 | inactive | inactive | inactive | inactive |  |  |  | 
O=C(N[C@H](CO)[C@H](O)c1ccc([N+](=O)[O-])cc1)C(Cl)Cl | inactive | inactive | inactive | inactive |  |  |  | 
COc1cc(C(C)C)ccc1C |  |  |  |  | 0.291% [at 23.6 µM] | 1.63% [at 23.6 µM] | 2.94% [at 23.8 µM] | -4.86% [at 23.6 µM]
CCCCCCOC(=O)CCCCC | inactive | inactive | inactive | inactive |  |  |  | 
CC(=O)Oc1ccc(C(C)=O)cc1 | inactive | inactive | inactive | inactive |  |  |  | 
O=C(/N=N/C(=O)OCc1ccccc1)OCc1ccccc1 | inactive | inactive | inactive | inactive |  |  |  | 
CCCCCCCCCOC(C)=O | inactive | inactive | inactive | inactive |  |  |  | 
O=C(O)[C@@H]1[C@H]2C[C@H]3c4[nH]c5ccccc5c4CCN3C[C@@H]2CC[C@@H]1O | inactive | inactive | inactive | inactive |  |  |  | 
S=c1[nH][nH]c(=S)s1 | inactive | inactive | inactive | inactive |  |  |  | 
COC(=O)C(C)=O | inactive | inactive | inactive | inactive |  |  |  | 
CN(CCCN1c2ccccc2CCc2ccccc21)CC(=O)c1ccc(Cl)cc1 | inactive | inactive | inactive | inactive |  |  |  | 
Cc1cccc(Br)c1 | inactive | inactive | inactive | inactive |  |  |  | 
CC(CC=O)CC(C)(C)C (centres undefined) | inactive | inactive | inactive | inactive |  |  |  | 
N#CCc1ccccc1[N+](=O)[O-] | inactive | inactive | inactive | inactive |  |  |  | 
CC1=C(O)C(=O)C(C)O1 (centres undefined) | inactive | inactive | inactive | inactive |  |  |  | 
CC1=NN(c2cccc(S(=O)(=O)O)c2)C(=O)C1 | inactive | inactive | inactive | inactive |  |  |  | 
CCOc1ncc(F)c(=O)[nH]1 | inactive | inactive | inactive | inactive |  |  |  | 
